# In article PMC7826789 (International Journal of Molecular Sciences, 2021):
# Legend:
# Details in all cases: Compound Concentration (nM):1000
# ROCK2 = system: ROCK2
# ROS1 = system: ROS1
# [1] = system: RPS6KA4(Kin.Dom.1-N-terminal)
# [2] = system: RPS6KA4(Kin.Dom.2-C-terminal)
# [3] = system: RPS6KA5(Kin.Dom.1-N-terminal)
# [4] = system: RPS6KA5(Kin.Dom.2-C-terminal)
# [5] = system: T1, RSK1(Kin.Dom.1-N-terminal)
# T1 construct: gene RPS6KA1
# [6] = system: T2, RSK1(Kin.Dom.2-C-terminal)
# T2 construct: gene RPS6KA1
# [7] = system: T3, RSK2(Kin.Dom.1-N-terminal)
# T3 construct: gene RPS6KA3
# [8] = system: T4, RSK2(Kin.Dom.2-C-terminal)
# T4 construct: gene RPS6KA3
# [9] = system: T5, RSK3(Kin.Dom.1-N-terminal)
# T5 construct: gene RPS6KA2
# [10] = system: T6, RSK3(Kin.Dom.2-C-terminal)
# T6 construct: gene RPS6KA2
# [11] = system: T7, RSK4(Kin.Dom.1-N-terminal)
# T7 construct: gene RPS6KA6
# [12] = system: T8, RSK4(Kin.Dom.2-C-terminal)
# T8 construct: gene RPS6KA6
# S6K1 = system: T9, S6K1
# T9 construct: gene RPS6KB1
# SBK1 = system: SBK1
# SGK2 = system: SGK2
# SGK3 = system: SGK3
# SGK = system: T10, SGK
# T10 construct: gene SGK1
# SIK2 = system: SIK2
# 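Also: KINOMEscan scanMAX binding as percent activity remaining versus control; lower means stronger binding.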
Compound,Percent Control (ROCK2) [%],Percent Control (ROS1) [%],Percent Control [1] [%],Percent Control [2] [%],Percent Control [3] [%],Percent Control [4] [%],Percent Control [5] [%],Percent Control [6] [%],Percent Control [7] [%],Percent Control [8] [%],Percent Control [9] [%],Percent Control [10] [%],Percent Control [11] [%],Percent Control [12] [%],Percent Control (S6K1) [%],Percent Control (SBK1) [%],Percent Control (SGK2) [%],Percent Control (SGK3) [%],Percent Control (SGK) [%],Percent Control (SIK2) [%]
NS(=O)(=O)c1ccc(N/N=C2\C(=O)Nc3ccc(Cl)cc32)cc1 [GW280670X],89,79,100,97,100,100,100,100,100,83,100,100,99,100,98,100,100,77,100,100
COc1cc(/C=N/Nc2ncnc3[nH]ncc23)ccc1O [GW578748X],33,96,100,5.5,100,91,100,100,72,93,100,100,45,100,40,16,40,7.1,1.5,83
C/C(Nc1ccc(S(N)(=O)=O)cc1)=C1/C(=O)Nc2ccccc21 [GW335962X],69,76,96,85,100,100,100,92,52,89,83,82,47,86,60,100,71,26,21,90
COc1ccccc1-c1cc(/C=C2\C(=O)Nc3ncc(Br)cc32)cc(Br)c1O [GW442130X],82,95,100,68,76,46,100,58,100,79,100,100,100,100,100,95,85,94,71,100
CN1CCN(C(=O)c2ccc(NC(=O)Nc3ccc(N(C)c4ccnc(Nc5ccc(CS(C)(=O)=O)cc5)n4)cc3)cc2)CC1.Cl [GW830263A],1.5,57,82,74,100,87,100,93,57,86,84,89,74,84,37,65,73,79,57,56
Cc1cc(O)cc(C)c1/C=C/c1cncc(C(N)=O)c1 [GW435821X],100,86,100,98,100,100,100,100,100,96,100,100,96,100,100,100,100,84,100,53
CN(C)CCNC(=O)Nc1ccc(N(C)c2ccnc(Nc3ccc(CS(C)(=O)=O)cc3)n2)cc1.Cl [GW830900A],9.1,61,100,88,100,100,100,84,73,82,100,94,74,87,85,95,80,84,48,73
CC(C)COC(=O)c1ccc2c(c1)/C(=C/Nc1ccc(S(N)(=O)=O)cc1)C(=O)N2 [GW416981X],21,100,100,67,100,66,100,100,36,97,100,100,43,100,65,71,79,18,31,94
COc1ccc2cc(-c3c(-c4ccncc4)nc(-c4ccc(S(C)(=O)=O)cc4C)n3C)ccc2c1 [SB-633825],80,69,100,91,95,51,82,97,62,70,98,100,60,83,66,78,59,73,94,100
NS(=O)(=O)c1ccc(N/N=C2\C(=O)Nc3ccc(C(=O)NCc4ccncc4)cc32)cc1 [GW300657X],56,100,87,42,100,19,94,83,79,87,100,80,56,80,78,37,81,12,36,100
COc1ccc2c(-c3ccnc(Nc4cccc(OC(F)(F)F)c4)n3)cnn2n1 [GW810372X],100,96,100,100,100,87,100,100,95,90,100,99,99,100,87,100,100,79,100,100
C[C@@H](Oc1cc(-n2cnc3ccc(OC4CCN(C)CC4)cc32)sc1C(N)=O)c1ccccc1Cl [GSK579289A],83,100,100,3.2,100,38,71,86,23,98,48,67,19,80,62,62,100,84,90,100
CCc1ccc(Oc2nccc(-c3c(-c4ccc(F)cc4)ncn3C3CCNCC3)n2)cc1 [SB-242719],90,61,100,73,98,87,99,77,97,94,92,94,93,79,93,100,100,77,100,66
CCn1c(-c2nonc2N)nc2c(C#CC(C)(C)O)nc(OCCNC)cc21.Cl [GSK949675],78,100,100,5.9,91,34,100,100,97,72,99,100,100,100,100,96,100,92,94,90
COC(=O)Nc1nc2ccc(Oc3ccc(NC(=O)Nc4cc(C(F)(F)F)ccc4F)cc3)cc2s1.Cl [GW693917A],86,95,100,80,100,100,99,94,98,86,65,91,76,79,54,100,80,78,87,68
COc1ccc(COc2ccc(Cc3cnc(N)nc3N)cc2OC)cc1 [GW632580X],95,82,100,77,97,87,100,100,100,100,79,89,98,93,85,100,95,72,100,93
COc1ccc2[nH]c3c4[nH]c5ccc(OC)cc5c4c4c(c3c2c1)C(=O)NC4=O [GW296115X],73,24,71,25,53,66,49,100,21,95,28,69,5.8,61,21,95,46,8.1,6.8,9.9
Cl.c1ccc(Cc2nc3ccc(Nc4ncnc5ccccc45)cc3[nH]2)cc1 [GR269666A],98,76,100,100,100,100,100,100,100,97,100,100,100,98,100,100,100,81,100,82
COc1cc(C)c(N(C)C(=O)CN(C)C)cc1Nc1nc(Nc2cccc(F)c2C(N)=O)c2cc[nH]c2n1 [GSK2219385],100,84,92,68,100,90,56,96,21,100,79,90,75,82,100,100,92,92,92,100
CN(C)c1cc2c(Nc3ccc4c(cnn4Cc4ccccc4)c3)ncnc2cn1 [GW282974X],96,100,93,89,100,92,97,100,95,100,100,93,75,74,95,100,99,99,98,71
